Bioassay records (PubChem BioAssay)
KDM5B inh: KDM5B demethylase inhibition; Q9UGL1; KDM5B demethylase, FDH-coupled NADH fluorescence (FDH is formaldehyde dehydrogenase); Potency, µM (titrated, usually from 57.7 µM), actives largely listed as inhibitors; 2.6% of 220,000 active; active means well fitted inhibition curve with a large enough effect; further: 0% is about no effect; nearly all actives have a fitted effect of over 70% in size
Target sequence (Q9UGL1 whole entry, looked up): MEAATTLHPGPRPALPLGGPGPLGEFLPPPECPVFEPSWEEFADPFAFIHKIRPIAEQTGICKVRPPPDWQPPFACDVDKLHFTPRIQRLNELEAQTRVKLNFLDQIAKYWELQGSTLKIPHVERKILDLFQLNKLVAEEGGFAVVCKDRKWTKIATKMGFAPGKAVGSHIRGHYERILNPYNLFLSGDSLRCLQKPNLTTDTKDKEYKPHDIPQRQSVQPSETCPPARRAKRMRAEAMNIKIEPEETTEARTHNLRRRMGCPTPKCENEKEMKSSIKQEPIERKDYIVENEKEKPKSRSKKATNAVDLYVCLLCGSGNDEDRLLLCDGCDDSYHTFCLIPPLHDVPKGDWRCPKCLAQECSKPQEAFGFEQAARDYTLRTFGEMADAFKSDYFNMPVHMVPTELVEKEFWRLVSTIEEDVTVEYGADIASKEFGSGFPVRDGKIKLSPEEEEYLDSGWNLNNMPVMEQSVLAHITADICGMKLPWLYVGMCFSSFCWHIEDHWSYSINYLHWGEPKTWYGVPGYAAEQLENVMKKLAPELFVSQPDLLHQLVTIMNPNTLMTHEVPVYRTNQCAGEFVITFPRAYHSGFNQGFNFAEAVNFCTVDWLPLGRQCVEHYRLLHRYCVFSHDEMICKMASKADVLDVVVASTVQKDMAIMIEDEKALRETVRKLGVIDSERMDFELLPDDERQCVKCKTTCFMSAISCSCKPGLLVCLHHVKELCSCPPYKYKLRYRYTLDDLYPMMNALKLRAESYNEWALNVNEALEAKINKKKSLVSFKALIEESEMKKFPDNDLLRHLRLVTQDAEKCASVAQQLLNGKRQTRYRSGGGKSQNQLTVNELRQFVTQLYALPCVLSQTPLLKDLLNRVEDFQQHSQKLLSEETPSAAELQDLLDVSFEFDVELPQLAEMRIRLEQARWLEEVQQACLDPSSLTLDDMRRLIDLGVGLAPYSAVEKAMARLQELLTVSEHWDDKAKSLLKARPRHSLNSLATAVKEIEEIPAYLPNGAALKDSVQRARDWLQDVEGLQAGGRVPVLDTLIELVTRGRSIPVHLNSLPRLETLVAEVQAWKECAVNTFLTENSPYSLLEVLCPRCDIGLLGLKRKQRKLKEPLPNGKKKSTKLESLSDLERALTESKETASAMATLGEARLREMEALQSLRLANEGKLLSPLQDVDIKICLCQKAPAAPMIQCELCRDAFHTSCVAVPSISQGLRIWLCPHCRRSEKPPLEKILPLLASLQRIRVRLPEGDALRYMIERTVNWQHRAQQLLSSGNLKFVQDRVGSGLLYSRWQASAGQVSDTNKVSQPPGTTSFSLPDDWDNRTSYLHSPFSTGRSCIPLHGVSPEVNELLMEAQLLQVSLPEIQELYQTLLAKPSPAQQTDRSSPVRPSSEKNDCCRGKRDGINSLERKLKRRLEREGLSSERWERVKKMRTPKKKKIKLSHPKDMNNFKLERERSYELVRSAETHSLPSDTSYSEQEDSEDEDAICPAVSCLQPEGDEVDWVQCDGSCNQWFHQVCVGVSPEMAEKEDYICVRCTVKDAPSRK
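Compound dilutions met 200 nM (final) KDM5BΔAP for 10 min at room temperature before substrate addition. The substrate mix held 12.5 µM H3K4me3 with cofactors 25 µM α-ketoglutarate and 50 µM Fe²⁺. NADH signal gain over 30 min defined activity.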
* = called active by the depositor; i = inactive. The sample as a whole holds a higher share of hits than the screen did. Potency means the concentration at half of the fitted maximal effect.

SMILES | KDM5B inh
O=C(Cn1ccn2nc(-c3ccccc3)c(CO)c2c1=O)NCc1ccc(F)cc1F | i
CN(C)CCCn1ccnc1C1CCCN(C(=O)N(C)c2ccccc2)C1 (stereo not given) | i
CNS(=O)(=O)CCNc1nc(-c2ccccn2)nc2c1c(C)nn2C | 22µM*
Cc1ccc(SCc2ccc(C(=O)Nc3cccc(C)c3C)cc2)cc1 | i
CCn1cc(C#N)c(=O)n(Cc2nnc(-c3ccccc3)o2)c1=O | i
CCSc1ccccc1C(=O)Nc1ccc(CC)cc1 | i
O=C1c2cnc(-c3cccc(O)c3)nc2OCCN1Cc1ccc(F)cc1F | i
Cc1ccccc1-c1nccc2c(=O)cc(N(C)C3CCOCC3)oc12 | i
Cc1cc(C)n2nc(SCC(=O)c3cc(C)n(C4CCS(=O)(=O)C4)c3C)nc2n1 (stereo not given) | i
Cc1noc(C(C)N2CCN(c3oc(C4CC4)nc3C#N)CC2)n1 (stereo not given) | i
O=C(O)c1ccc(COc2cccc(/C=N/O)c2)cc1 | i
Cc1ccc(-c2noc(CNC(=O)COc3cccc(C)c3)n2)cc1 | i
CCCNC(=O)CSc1nnc(C(=O)Nc2ccccc2)s1 | i
CN(C)c1cc(=O)c2ccnc(-c3ccccc3F)c2o1 | i
O=C1Nc2ccc(-c3cccs3)cc2C(=O)N2CC[C@H](NS(=O)(=O)c3ccc(Cl)cc3)C[C@@H]12 | 32µM*
COc1cccc([S+](=O)([O-])N2CCCC3(COc4ccccc4C(=O)N3)C2)c1 (stereo not given) | 25µM*
O=S(=O)(Nc1cccn2nc(C3CC3)nc12)c1cccnc1 | 3.5µM*
C=Cn1cccc1-c1ccc(OC)cc1 | i
COc1ccccc1-c1[nH]nc2ncc(C(=O)N3CCNC(=O)C3)nc12 | i
Cc1ccc(-c2nc(C(=O)NCc3ccccc3Cl)no2)cc1 | i
Cc1ccc(Nc2c(-c3ccc(N4CCOCC4)cc3)nc3ncccn23)cc1C | i
COc1ccc(/C=C/C(=O)c2cc3ccccc3o2)cc1OC | i
COc1ccc(-c2ccc3nnc(CNC(=O)c4ccc(OC)nc4OC)n3n2)cc1 | 32µM*
CC(C)c1noc(-c2ccn3c(CNC(=O)c4cccc(N(C)C)c4)nnc3c2)n1 | 28µM*
O=C(Cc1ccc2c(c1)OCO2)N1CCc2onc(-c3cccc(F)c3)c2C1 | i
SMILES | KDM5B inh
Cc1cc(C)n2nc(C(=O)N3CCC(Cc4cccc(C(N)=O)c4)C3)nc2n1 (stereo not given) | i
O=Cc1cccn1Cc1ccccn1 | i
O=C(/C=C/c1cccc2ccccc12)NC1CCCC1 | i
Cc1c(C)n(CCN2CCOCC2)c2ncn3nc(-c4ccccc4Br)nc3c12 | i
CC1(C(=O)NCc2cccc(Cl)c2)CCc2cnc(N3CCOCC3)nc21 (stereo not given) | 35µM*
CN(C1CCOCC1)C1CCN(S(=O)(=O)c2ccccc2)CC1 | i
O=C1Nc2ccc(-c3cccc(C(F)(F)F)c3)cc2C(=O)N2CCN(C(=O)c3cccc(F)c3)C[C@H]12 | i
CC(C)CN1C(=O)CCc2cc(NC(=O)c3c(F)cccc3F)ccc21 | i
Cc1cccc(CSCC(=O)O)c1 | i
Cc1cccc(-n2nc(-c3c(C)nc4scc(CC(=O)N5CCOCC5)n4c3=O)cc2C)c1 | 28µM*
CCOC(=O)/C(C#N)=C\c1cc(Cl)c(OC)c(OCC)c1 | i
COc1ccc(NC(=O)N2CC(C(=O)N(C)C)C3(CCOCC3)C2)c(OC)c1 (stereo not given) | i
CC(=O)Nc1ccc(OCC(=O)N2CCc3ccccc3C2)nc1 | i
NC(=O)Cn1ccc2cc(OCC3CCN(C(=O)COc4ccccc4)CC3)cnc21 | 35µM*
Cc1ccc2nc(N3CCOCC3)nc(-c3ccccc3)c2c1 | i
Cc1noc([C@@H]2CN(C(=O)c3ccc4cc[nH]c4c3)C[C@H]2CO)n1 | 25µM*
N#Cc1ccccc1NC(=O)CCN1CCCN(Cc2cccs2)CC1 | i
Cc1ccc(S(=O)(=O)N2CCN(CCNC(=O)c3cccc(C(F)(F)F)c3)CC2)cc1 | i
C[C@@H](NS(=O)(=O)c1ccccc1)c1onc(-c2ccc(F)cc2)c1C(=O)O | i
